Source: PubChem BioAssay (NCATS)
Results filed as inconclusive are left out. A call without a number means that no potency is given here. Calls of active or inactive are those of the source. Unless noted, calls come from the whole dose curve; as a rule, active = well fitted curve in the direction sought with a large enough effect; inconclusive = small, poorly fitted or top-dose-only effect, or another doubt; inactive = no such curve, though single readings can be large; an effect the other way counts as inactive or inconclusive.

How the values were obtained:
[1] = qHTS for differential inhibitors of proliferation of Plasmodium falciparum line 7G8 (AID 1815);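 note: parasite growth measured after three days of incubation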; note: potency is the fitted concentration of half-maximal effect
[2] = qHTS for differential inhibitors of proliferation of Plasmodium falciparum line GB4 (AID 1816); settings: Potency: Plasmodium falciparum GB4 proliferation inhibition;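 note: parasite growth measured after 72 h incubation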; note: potency is the fitted concentration of half-maximal effect
[3] = qHTS for differential inhibitors of proliferation of Plasmodium falciparum line Dd2 (AID 1882); settings: Potency: Plasmodium falciparum Dd2 proliferation inhibition; note: nearly all actives have a fitted effect of over 65% in size; note: potency is the fitted concentration of half-maximal effect
Procedure, shortened: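 Dd2-infected erythrocytes (0.3% parasitemia, 2.5% hematocrit final) incubated with compound 72 h at 37 C, 5% CO2; lysed with saponin/Triton buffer containing SYBR Green I, incubated overnight in the dark, then read by fluorescence (485/535 nm). Normalized to 0.29 uM artemisinin and DMSO.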

[4] = qHTS Assay for Modulators of Human Peripheral Myelin Protein 22 (PMP22) Expression/Activity (AID 1967; active = well fitted curve in the direction sought with a large enough effect in the signal ratio; the % refers to the signal ratio)
Procedure, shortened: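 Luminescence ratio of Pmp22 promoter-driven green luciferase to EF-alpha-driven red luciferase, in engineered mouse MSC80 Schwann cells, served as read-out. Compounds were incubated 24h; untreated cells defined 0% Activity; curves were classified by r2, magnitude and activity.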

[5] = biological target: RecQ-like DNA helicase BLM (Homo sapiens) (UniProt P54132); test: qHTS Validation Assay for Inhibitors of Bloom's syndrome helicase (BLM) (AID 2364)
Chain of RecQ-like DNA helicase BLM (Homo sapiens) (P54132 whole entry, looked up): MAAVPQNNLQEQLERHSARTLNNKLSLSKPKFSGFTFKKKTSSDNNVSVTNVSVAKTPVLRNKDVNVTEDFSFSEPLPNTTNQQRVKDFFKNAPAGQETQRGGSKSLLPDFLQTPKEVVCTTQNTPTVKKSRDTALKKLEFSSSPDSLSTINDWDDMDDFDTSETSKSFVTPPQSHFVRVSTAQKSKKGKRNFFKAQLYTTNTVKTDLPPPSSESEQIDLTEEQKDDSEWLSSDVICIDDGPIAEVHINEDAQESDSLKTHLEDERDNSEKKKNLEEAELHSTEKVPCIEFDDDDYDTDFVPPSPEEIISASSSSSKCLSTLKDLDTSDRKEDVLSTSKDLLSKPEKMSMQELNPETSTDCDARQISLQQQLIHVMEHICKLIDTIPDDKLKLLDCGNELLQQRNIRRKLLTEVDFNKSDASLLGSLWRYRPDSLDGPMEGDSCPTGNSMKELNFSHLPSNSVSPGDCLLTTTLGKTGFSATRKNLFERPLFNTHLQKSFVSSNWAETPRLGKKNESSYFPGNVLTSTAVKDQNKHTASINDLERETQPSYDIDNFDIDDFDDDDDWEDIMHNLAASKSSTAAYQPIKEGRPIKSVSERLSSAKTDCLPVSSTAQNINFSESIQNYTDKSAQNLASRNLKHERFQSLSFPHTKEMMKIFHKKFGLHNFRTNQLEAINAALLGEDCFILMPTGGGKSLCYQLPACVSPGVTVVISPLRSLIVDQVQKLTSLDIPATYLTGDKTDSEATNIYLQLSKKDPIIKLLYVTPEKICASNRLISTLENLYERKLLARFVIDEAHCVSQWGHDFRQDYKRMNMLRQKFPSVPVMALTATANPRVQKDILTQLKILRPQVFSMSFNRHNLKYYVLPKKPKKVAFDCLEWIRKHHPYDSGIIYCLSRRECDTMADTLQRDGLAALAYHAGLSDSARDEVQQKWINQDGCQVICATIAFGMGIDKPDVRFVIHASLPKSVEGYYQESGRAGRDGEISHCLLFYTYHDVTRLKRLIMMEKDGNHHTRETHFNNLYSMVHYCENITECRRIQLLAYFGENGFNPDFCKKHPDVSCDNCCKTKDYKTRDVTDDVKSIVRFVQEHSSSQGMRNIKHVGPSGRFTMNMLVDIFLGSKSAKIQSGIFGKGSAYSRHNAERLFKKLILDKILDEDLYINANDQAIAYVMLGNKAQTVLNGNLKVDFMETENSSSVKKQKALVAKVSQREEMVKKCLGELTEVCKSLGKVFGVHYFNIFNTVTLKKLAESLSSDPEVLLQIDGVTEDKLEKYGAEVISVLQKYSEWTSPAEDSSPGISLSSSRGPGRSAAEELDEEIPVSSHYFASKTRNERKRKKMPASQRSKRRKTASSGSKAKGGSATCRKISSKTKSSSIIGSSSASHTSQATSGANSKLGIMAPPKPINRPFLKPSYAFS
Procedure, shortened: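 BLM 50 nM in 25 mM Tris-HCl pH 8.0, 5 mM NaCl, 2 mM MgCl2, 1 mM DTT, 0.01% Tween-20, 2.5 ug/ml poly(dI-dC); 15 min cpd preinc, RT. Start: 200 nM forked DNA + 2 mM ATP (final). TAMRA read, 2 reads 2 h apart.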

Structure (SMILES)	Potency [1]	Potency [2]	Potency [3]	outcome [4]	outcome [5]
CC(C)(O)C1C2OC(=O)C1[C@]1(O)C[C@H]3O[C@]34C(=O)O[C@H]2[C@]14C (some centres undefined) (tested in a mixture with another compound)	inactive	inactive	inactive		
CC12CCC3C(CCC4=C(O)C(=O)CCC43C)C1CCC2=O (centres undefined)		inactive	inactive	inactive	inactive
CCCN1CCCC(c2cccc(O)c2)C1 (centres undefined)	8.91 µM (active)	12.6 µM (active)		inactive	inactive
Oc1ccc2c3c1O[C@H]1[C@@H](O)CC[C@@]4(O)C(C2)N(CC2CCC2)CCC314 (some centres undefined)	inactive		inactive	inactive	inactive
COC(=O)C(N)CCCN=C(N)N[N+](=O)[O-] (centres undefined)	inactive	inactive	inactive	inactive	
CCNC(=O)[C@H]1O[C@@H](n2cnc3c(N)ncnc32)[C@H](O)[C@H]1O	inactive	inactive	inactive	inactive	
COc1cc(C=C(C#N)C#N)cc(O)c1O		12.6 µM (active)			
CN1C[C@@H](CS(=O)(=O)N(C)C)C[C@@H]2c3cccc4c3c(cn4C)C[C@H]21					inactive
C[N+]1(C)C2CC(OC(=O)C(CO)c3ccccc3)CC1C1OC12 (centres undefined)	inactive	inactive	inactive	inactive	inactive
CCCC[N+]1(C)C2CC(OC(=O)C(CO)c3ccccc3)CC1C1OC12 (centres undefined)	inactive	inactive	inactive		
Nc1ncnc2c1ncn2[C@@H]1O[C@H](COP(=O)(O)CP(=O)(O)OP(=O)(O)O)[C@H](O)[C@H]1O	inactive	inactive	inactive	inactive	
C[C@H]1C2Cc3ccc(O)cc3[C@]1(C)CCN2CC1CC1		11.2 µM (active)	7.94 µM (active)	inactive	inactive
COc1cc(C[C@@H](C)N)c(OC)cc1I		12.6 µM (active)	7.08 µM (active)		inactive
COc1ccc2c3c1O[C@H]1C(=O)CC[C@@]4(O)C(C2)N(CC2CC2)CCC314 (some centres undefined)				inactive	
CCC(CO)NC(=O)[C@@H]1C=C2c3cccc4[nH]cc(c34)C[C@H]2N(C)C1 (some centres undefined)	10 µM (active)				
CCN1C[C@]2(C)CC[C@H](O)[C@@]34[C@@H]5C[C@@H]6[C@@H](OC)C[C@@](O)(C5[C@H]6O)[C@@H](C[C@@H]23)[C@@H]14	inactive		inactive	inactive	
